Records with an inconclusive call do not appear. Calls of active or inactive are those of the source. Calls come from the whole dose curve; as a rule, active = well fitted inhibition curve with a large enough effect; inconclusive = small, poorly fitted or top-dose-only effect; inactive = flat fitted curve, though single readings scatter. Non-standard residues stand in square brackets, D forms with d. Residues, ends and D or L forms follow the SMILES beside them. Dolaproine = CO[C@@H]([C@@H]1CCCN1)[C@@H](C)C(=O)O; Dil = CC[C@H](C)[C@H](NC)[C@@H](CC(=O)O)OC; NMeV = CN[C@H](C(=O)O)C(C)C
Assay: Identification of antibody-drug conjugate (ADC) payloads which are substrates of ATP-binding cassette drug efflux transporters: ABCG2-H460 cell line
Conditions: H460 MX20 (ABCG2) viability, CellTiter-Glo, 48 h
From the text: Antibody-drug conjugates (ADCs) feature an antibody recognizing a specific protein joined to a potent toxic payload. Numerous antibody-drug conjugates have received FDA approval; however, clinical resistance arises. Resistance mechanisms include decreased expression or mutation of the antibody target, impaired payload release, or increased expression of ATP-binding cassette (ABC) efflux transporters associated with multidrug resistance. We therefore sought to characterize the interaction of ABC multidrug transporters with ADC payloads. We performed a high-throughput screen with 27 common ADC payloads using cells lines expressing ABC transporters P-glycoprotein (P-gp, encoded by ABCB1) or ABCG2 (encoded by ABCG2). Confirmatory assays were also performed using cells transfected to express P-gp, ABCG2, or MRP1 (encoded by ABCC1). Several commonly used ADC payloads were substrates of P-gp, including calicheamicin gamma1, monomethyl auristatin E, DM1, and DM4. All the pyrrolobenzodiazepines tested - SJG136, SGD-1882, SG2057, and SG3199 - were substrates of P-gp, ABCG2, and MRP1. […] These findings highlight the risk of transporter-mediated resistance with certain ADC payloads and underscore the importance of selecting payloads that evade ABC transporter recognition in future ADC development.
HEK-293 cells were transfected with empty vector (pcDNA) or vector containing the human ABCB1 (MDR-19), ABCG2 (R-5), or ABCC1 gene (MRP1) and were maintained in EMEM with 2 mg/mL G418 added to maintain transporter expression. The HeLa derivative KB-3-1 and the P-gp overexpressing KB-8-5-11 subline were maintained in DMEM; KB-8-5-11 additionally received 100 ng/mL colchicine. H460 parental cells were obtained from the Division of Cancer Treatment and Diagnosis Tumor Repository, National Cancer Institute at Frederick, MD and were cultured in RPMI. The ABCG2 expressing subline H460 MX20 was generated by selecting H460 cells in 20 nM mitoxantrone. Media in all cases was supplemented with 10% FBS and 1% penicillin-streptomycin. We explored 27 common ADC payloads, in two orthogonal, paired cell line sets-a drug selected and transfected set for each transporter--to identify substrates of the ABC transporters P-gp and ABCG2. Compounds were sourced from Levena Biopharma (San Diego, CA), Selleck Chem (Houston, TX), ChemieTek (Indianapolis, IN), or Microsource Discovery Systems (Gaylordsville, CT). Screening was performed as previously described. Briefly, cells were plated at a density of 500 cells/well in 1536 well plates with compounds added using a 1536-head pin tool (Kalypsys, San Diego CA). Cells were incubated with cytotoxic drugs and processed with CellTiter Glo reagent (Promega, Madison, WI) to determine viability after 48 hours. P-gp substrates were identified by comparing compound activity between paired sets of low-expressing (sensitive) and over-expressing (resistant) cell lines.

Row | Structure (SMILES) | Potency
1 | COc1cccc2c1C(=O)c1c(O)c3c(c(O)c1C2=O)C[C@@](O)(C(=O)CO)C[C@@H]3O[C@H]1C[C@H]2[C@H](O[C@@H]3[C@@H](OC)OCCN32)[C@H](C)O1 | 0.0598 nM (active)
2 | COC(=O)c1cc2c3c(cc(O)c2[nH]1)N(C(=O)c1cc2cc(OC)c(OC)c(OC)c2[nH]1)CC3CCl (stereo unspecified) | 0.4 nM (active)
3 | CCN(C(C)=O)[C@H]1CO[C@@H](O[C@H]2[C@H](O[C@H]3C#C/C=C\C#C[C@]4(O)CC(=O)C(NC(=O)OC)=C3/C4=C\CSSSC)O[C@H](C)[C@@H](NO[C@H]3C[C@H](O)[C@H](SC(=O)c4c(C)c(I)c(O[C@@H]5O[C@@H](C)[C@H](O)[C@@H](OC)[C@H]5O)c(OC)c4OC)[C@@H](C)O3)[C@@H]2O)C[C@@H]1OC | 7.5 nM (active)
4 | CCc1c2c(nc3ccc(O)cc13)-c1cc3c(c(=O)n1C2)COC(=O)[C@]3(O)CC | 11.9 nM (active)
5 | CN(C)CCOc1ccc2[nH]c(C(=O)N3C[C@@H](CCl)c4c3cc(O)c3ccccc43)cc2c1 | 0.2 nM (active)
6 | CC[C@]1(O)CC2CN(CCc3c([nH]c4ccccc34)[C@@](C(=O)OC)(c3cc4c(cc3OC)N(C)[C@H]3[C@@](O)(C(=O)OC)[C@H](OC(C)=O)[C@]5(CC)C=CCN6CC[C@]43[C@@H]65)C2)C1 (stereo partly specified) | 533 nM (active)
7 | CC(C)(C)OC(=O)Nc1ccc2[nH]c(C(=O)N3C[C@@H](CCl)c4c3cc(O)c3ccccc43)cc2c1 | 2.1 nM (active)
8 | CCN[C@H]1CO[C@@H](O[C@H]2[C@H](O[C@H]3C#C/C=C\C#C[C@]4(O)CC(=O)C(NC(=O)OC)=C3/C4=C\CSSSC)O[C@H](C)[C@@H](NO[C@H]3C[C@H](O)[C@H](SC(=O)c4c(C)c(I)c(O[C@@H]5O[C@@H](C)[C@H](O)[C@@H](OC)[C@H]5O)c(OC)c4OC)[C@@H](C)O3)[C@@H]2O)C[C@@H]1OC | 1.1 nM (active)
9 | COc1cc2cc(c1Cl)N(C)C(=O)C[C@H](O)[C@]1(C)O[C@H]1[C@H](C)C1C[C@@](O)(NC(=O)O1)[C@H](OC)/C=C/C=C(\C)C2 | 4750 nM (active)
10 | COc1cccc2c1C(=O)c1c(O)c3c(c(O)c1C2=O)C[C@@](O)(C(=O)CO)C[C@@H]3O[C@H]1C[C@H](N)[C@H](O)[C@H](C)O1 | 377 nM (active)
11 | CC[C@H](C)[C@@H]([C@@H](CC(=O)N1CCC[C@H]1[C@H](OC)[C@@H](C)C(=O)N[C@@H](Cc1ccccc1)C(=O)O)OC)N(C)C(=O)[C@@H](NC(=O)[C@@H](NC)C(C)C)C(C)C (H-[NMeV]V[Dil][Dolaproine]F-OH) | 5330 nM (active)

Source: PubChem BioAssay AID2061321 (National Center for Advancing Translational Sciences (NCATS), 2025)
